MsrA inh = inhibits bovine methionine sulfoxide reductase A. purified bovine MsrA, absorbance read-out. inhibition, % at 15.5 µM. 360,000 tested, 0.75% active. AID 651718
SMARCA2 activ = SMARCA2 function activation, primary screen. MG213 cells, MMTV-luciferase reporter, dexamethasone, overnight. activation, % at 9.1 µM. 370,000 tested, 1% active. AID 652017; in the data active = activation above about 7.8%
ABCB6 inh 2 = inhibitors of human ABC transporter ABCB6. Q9NP58. K562-ABCB6 porphyrin accumulation, flow cytometry, 1 h; stronger effect = lower value. fluorescence ratio to DMSO, % at 10 µM. 360,000 tested, 0.19% active. AID 602162;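 active = fluorescence ratio to DMSO below 75%, the collection mean minus 3 SD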;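 note: signal is porphyrin accumulated inside mitochondria; lower ratio means ABCB6 inhibition with less porphyrin fluorescence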
Target sequence (Q9NP58 whole entry, looked up): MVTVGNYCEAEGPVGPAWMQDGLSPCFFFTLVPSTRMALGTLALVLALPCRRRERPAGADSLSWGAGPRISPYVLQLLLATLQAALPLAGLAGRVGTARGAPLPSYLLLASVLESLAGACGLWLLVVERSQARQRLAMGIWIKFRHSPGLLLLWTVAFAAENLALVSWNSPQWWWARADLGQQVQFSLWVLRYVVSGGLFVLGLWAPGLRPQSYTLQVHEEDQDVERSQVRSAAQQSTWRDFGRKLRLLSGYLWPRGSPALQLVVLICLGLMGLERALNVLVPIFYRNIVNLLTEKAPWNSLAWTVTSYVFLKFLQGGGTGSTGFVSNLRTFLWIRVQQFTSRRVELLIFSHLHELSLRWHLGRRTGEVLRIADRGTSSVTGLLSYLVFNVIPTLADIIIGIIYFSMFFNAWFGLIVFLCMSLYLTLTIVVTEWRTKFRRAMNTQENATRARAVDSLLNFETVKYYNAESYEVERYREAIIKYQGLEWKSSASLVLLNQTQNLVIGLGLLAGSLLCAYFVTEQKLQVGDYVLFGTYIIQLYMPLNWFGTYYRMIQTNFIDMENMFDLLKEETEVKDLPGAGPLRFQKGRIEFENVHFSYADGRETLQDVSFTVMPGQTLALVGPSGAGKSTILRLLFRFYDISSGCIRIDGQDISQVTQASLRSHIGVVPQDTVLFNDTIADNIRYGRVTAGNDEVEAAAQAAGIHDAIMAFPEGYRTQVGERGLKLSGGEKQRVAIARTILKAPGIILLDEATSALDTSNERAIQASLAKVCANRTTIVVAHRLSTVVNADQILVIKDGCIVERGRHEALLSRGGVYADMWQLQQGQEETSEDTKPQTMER
MsrA act = activators of bovine methionine sulfoxide reductase A; 360,000 tested, 0.3% active; purified bovine MsrA, absorbance read-out; activation, % at 10.6 µM; in the data active = activation above about 7.5%
MsrA inh confirm = confirmation of bovine MsrA inhibitors; inhibition, % at 15.5 µM; AID 651822; 2,300 tested, 41% active; shares compounds with MsrA inh; purified bovine MsrA, absorbance read-out;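 note: coupled to thioredoxin reductase with NADPH and selenocystamine and DMSO as substrate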
A number is an active result; – = inactive; · = no result shown. Hits are enriched below; roughly 2.1% of the tested compounds scored in any of these assays. Cut-off read from the data, not from the text of the source, unless noted: active = inhibition above about 4.5%; inactive = the rest.

SMILES | MsrA inh | SMARCA2 activ | ABCB6 inh 2 | MsrA act | MsrA inh confirm
C=CCn1c(SCC(=O)OC(C)C)nnc1-c1ccc(C)cc1 | · | – | · | · | ·
O=[N+]([O-])c1cc(/C=N/n2cnnc2)ccc1N1CCCC1 | 7.7 | – | – | – | 5.1
Cc1ccc(NC(=O)CCNS(=O)(=O)c2cccc3nonc23)cc1Cl | – | – | – | – | ·
CCCc1cc(=O)[nH]c(N/N=C/C=C\c2ccccc2)n1 | 6.7 | – | – | – | 5.5
O=c1oc2ccccc2cc1-c1nc2ccccc2o1 | 5.2 | – | – | – | –
N/C(=N\N=C\c1ccco1)SC1CC(=O)N(c2ccccc2)C1=O (centres undefined) | 6.8 | – | – | – | –
CCN(CC)c1ccc(C=Nc2ccc(N(C)C)cc2)c(O)c1 | 5.9 | – | – | – | –
CC(C)C[C@H]1CNC(=O)C(=O)N1CC1CCN(CCC(C)c2ccccc2)CC1 (some centres undefined) | – | – | – | – | ·
COc1ccc2oc(-c3ccco3)cc(=O)c2c1 | – | – | – | – | ·
N#C/C(=N/Nc1ccc(S(=O)(=O)N2CCOCC2)cc1)C(N)=O | 6.6 | – | – | – | –
CCc1nnc(NC(=O)/C=C/c2ccco2)s1 | 6.8 | – | – | – | 6.2
CCN(CC)C(=O)CC[C@H]1CC[C@]2(CCCN(C(=O)c3ccccc3)C2)O1 | · | – | · | · | ·
N=c1occ(C(=O)c2cc(F)ccc2O)cc1C(=O)NC1CCCCC1 | 4.9 | – | – | – | –
CSc1ccc(/C=C(/NC(=O)c2ccco2)C(=O)NCc2ccco2)cc1 | 6.3 | – | – | – | –
COc1ccc(CCN2C(=O)C(O)=C(C(=O)c3ccco3)C2c2cccs2)cc1OC (centres undefined) | 4.7 | – | – | – | –
CC[C@H](C)Cc1cn([C@@H](CCCN=C(N)N)C(=O)NCCCCCCCCCCC(=O)N2CCNCC2)nn1 | – | – | – | – | ·
CCOC(=O)/C(C#N)=C/c1ccc(N2CCN(C)CC2)cc1 | – | – | – | – | ·
CC(C)(C)N1Cc2nnn(Cc3ccccc3)c2-c2cc(N3CCCC3)ccc2S1(=O)=O | · | – | · | · | ·
Nc1nccc(/C=C/c2c(F)cccc2Cl)n1 | – | – | – | – | ·
N#Cc1cc(O)c(-n2nnc3ccccc32)cc1C#N | – | – | – | – | ·
N#Cc1cccnc1N1CCN(C(C(=O)NC2CCCC2)c2ccco2)CC1 (centres undefined) | – | – | · | · | ·
COc1ccc(-c2cc(C(F)(F)F)n3nc(C(=O)O)nc3n2)cc1 | 5.1 | – | – | – | –
C/C(N)=C(/C#N)C(=O)CSc1nn(-c2ccc(Cl)cc2)c(=S)s1 | 21.0 | – | – | – | 14.0
Clc1ccccc1/C=C/C=N/Nc1nc(N2CCOCC2)nc(N2CCOCC2)n1 | 5.3 | – | – | – | –
COc1ccc(-c2ccc(SCC(=O)NC3CCCCC3)nn2)cc1 | – | – | – | – | ·
SMILES | MsrA inh | SMARCA2 activ | ABCB6 inh 2 | MsrA act | MsrA inh confirm
O=C(NC1CCCCN(Cc2cccc(C(F)(F)F)c2)C1=O)c1c(F)cccc1F (centres undefined) | · | – | · | · | ·
Cc1ccc(C2=NN(S(C)(=O)=O)C(c3ccc4c(c3)OCO4)C2)cc1 (centres undefined) | – | – | – | – | ·
CN(CCC#N)C(=O)CSc1ncnc2sc(-c3ccccc3)cc12 | – | – | – | – | ·
COc1ccc(NC(=O)/C=C/c2ccco2)cn1 | 4.9 | – | – | – | –
COc1ccc(-c2csc3ncn(-c4cccc(C)c4)c(=O)c23)cc1OC | – | – | – | – | ·
CC(=O)NCc1ccc(S(=O)(=O)N/N=C/c2ccc(N(C)C)cc2)cc1 | 5.6 | – | – | – | –
Cn1cc(C(=O)N/N=C/C=C/c2ccccc2)ccc1=O | 9.7 | – | – | – | 5.1
Cc1ccc(N=C2C(=O)Nc3ccccc32)cc1 | – | – | – | – | ·
O=C1NC(=S)N/C1=C/c1cc([N+](=O)[O-])ccc1N1CCOCC1 | 5.0 | – | – | – | –
O=C(O)c1ccc(NC2=C(n3nnc4ccccc43)C(=O)c3ccccc3C2=O)cc1 | 57.5 | – | – | – | 52.9
CCN(c1cc(C)cc(C)c1)S(=O)(=O)c1nnc(NC(=O)c2ccco2)s1 | – | – | – | – | ·
O=C(CSc1nnc(SCc2cccc3ccccc23)s1)c1ccc(F)cc1 | · | – | · | · | ·
c1csc(C2CCCN2c2nc3nonc3nc2NC2CC2)n1 (centres undefined) | 5.7 | – | – | – | –
O=C(N/N=C/c1ccco1)c1cc2ccccc2o1 | 6.0 | – | – | – | 7.6
Cc1cc(/C=C(\C#N)C(=O)O)c(C)n1CCC(C)C | – | – | – | – | ·
Cc1[nH]n(-c2ccc(Cl)cc2)c(=O)c1C(=O)c1ccccc1 | 7.3 | – | – | – | –
Cc1ccc(C2Nc3ccccc3C(=O)N2CCCN2CCOCC2)cc1 (centres undefined) | – | – | – | – | ·
O=C(NCc1ccco1)/C(=C/C=C/c1ccccc1)NC(=O)c1ccco1 | 4.9 | – | – | – | –
O=C(CNC(=O)c1ccccc1F)OCc1nc2ccccc2s1 | – | – | – | – | ·
O=C(NCc1cccs1)C1Cc2c(-c3ccc(Cl)cc3)ccnc2O1 (centres undefined) | – | – | – | – | ·
Cc1cc(C(=O)NCc2cccs2)no1 | – | – | – | – | ·
Cc1c(NC(=O)C2CCCN(S(=O)(=O)c3c(C(C)C)cc(C(C)C)cc3C(C)C)C2)c(=O)n(-c2ccccc2)n1C (centres undefined) | · | – | · | · | ·
COc1ccc2nc(C)cc(N/N=C/c3ccc(F)cc3)c2c1 | 42 | – | – | – | 54
Cc1nn(-c2ccccc2)c2sc(C(=O)NC3CCCC3)cc12 | · | – | · | · | ·
COc1ccc(CC(=O)N/N=C/c2cccs2)cc1OC | – | – | – | – | ·
SMILES | MsrA inh | SMARCA2 activ | ABCB6 inh 2 | MsrA act | MsrA inh confirm
COc1cccc(/C(C)=N/Nc2ccc(S(=O)(=O)N3CCCCC3)cn2)c1 | 4.8 | – | – | – | –
CCc1nnc(NC(=O)c2cccc(OC)c2)s1 | – | – | – | – | ·
COc1ccc(/C=C2\Oc3cc(OCC(=O)N4CCC[C@H]4C(=O)O)ccc3C2=O)c(OC)c1OC | 5.1 | – | – | – | 5.5
O=C(NCc1ccco1)/C(=C\C=C\c1ccccc1)NC(=O)c1ccco1 | – | – | – | – | ·
Cn1c2c(c(=O)n(C)c1=O)C(C(F)(F)F)(C(F)(F)F)N=C(C1CCCCC1)N2 | 15.5 | – | – | – | 11.7
Cc1cc(C)cc(C(=O)/C=C2\NC(=O)CS2)c1 | 5.3 | – | – | – | 5.3
Cc1cc(NC(=O)COC(=O)C2=NN(c3ccccc3)C(=O)CC2)c([N+](=O)[O-])cc1C | – | – | – | – | ·
CCC(=O)N1CCc2cc(Br)c(S(=O)(=O)NCCCN(CC)Cc3ccccc3)cc21 | · | – | · | · | ·
COc1cc(C=NNC(=O)c2ccc(NS(=O)(=O)c3cccs3)cc2)cc(Br)c1O | 5.6 | – | – | – | 6.0
O=C(NCc1ccco1)/C(=C\C=C\c1ccccc1)NC(=O)c1ccccc1Br | 5.0 | – | – | – | –
COc1ccc(-c2cc3ccccc3oc2=O)cc1 | – | – | – | – | ·
CC(=O)Nc1ccc(C=NNC(=O)c2ccc(NS(=O)(=O)c3cccs3)cc2)cc1 | 4.8 | – | – | – | 7.1

Assay outcomes deposited in PubChem by several laboratories.
